# Results reported in PubChem BioAssay.
# Calls of active or inactive are those of the source.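 Rule for the calls: active = compounds killing one labelled cell type while sparing the other, by normalised counts and ratio limits, not self-fluorescent; inactive = the rest.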
# Test: EMT-state selective cytotoxicity in co-culture – imaging, PC-3E GFP, TEM4-18 mCherry, primary screen (AID 1345086);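 note: cells exposed to compound for 72 h before imaging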;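 for red/green cell ratio (normalised): normalised mesenchymal count divided by normalised epithelial count so high means epithelial killing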
# Conditions: PC-3E GFP / TEM4-18 mCherry co-culture, imaging cell counts, at 1 µM; for red/green cell ratio (normalised): actives lie on both sides, counts scaled to control wells, 1 = unselective
# [1] = measured here: epithelial PC-3E GFP cell survival
# [2] = measured here: mesenchymal TEM4-18 mCherry cell survival
SMILES,red/green cell ratio (normalised),normalised cell number [1],normalised cell number [2]
CCCCCCCCCCCC[C@H](C(=O)O)[C@@H](C)C(=O)O,1.15 (inactive),0.84,0.97
C[C@H]1[C@H](C)CC[C@]2(C(=O)O)CC[C@]3(C)C(=CCC4[C@@]5(C)C[C@@H](O)[C@H](O)[C@@](C)(CO)C5[C@H](O)C[C@]43C)[C@H]12 (stereo partly specified),1.27 (inactive),0.92,1.17
C=C1C[C@]23C[C@@]1(O)CC[C@H]2[C@@]12C=C[C@H](O)[C@](C)(C(=O)O1)[C@H]2[C@@H]3C(=O)O,1.1 (inactive),0.93,1.02
C[C@H]1C(=O)CCC2[C@]3(C)CC[C@@]4(C)C5CC(C)(C)CC[C@]5(C)CC[C@]4(C)C3CC[C@@]21C (stereo partly specified),1.06 (inactive),1.06,1.13
CC1=CC2C(C(C)C)CCC(C)(O)C2CC1 (stereo unspecified),1.01 (inactive),1.1,1.11
C[C@H](Cc1cc(O)cc(O)c1C(=O)O[C@H](C)CC(=O)O[C@H](C)Cc1cc(O)cc(O)c1C(=O)O[C@H](C)CC1Cc2cc(O)cc(O)c2C(=O)O1)OC(=O)C[C@@H](C)O (stereo partly specified),0.98 (inactive),0.85,0.83
COC1=C(O)C(=O)c2c(cc3oc(C(C)=O)c(O)c3c2O)C1=O,1.19 (inactive),0.94,1.12
CC(CCC(=O)O)[C@H]1CCC2C3CC[C@@H]4C[C@H](O)CC[C@]4(C)C3C[C@H](O)[C@@]21C (stereo partly specified),1.05 (inactive),0.86,0.91
CC(CC(=O)N1C(=O)OC[C@@H]1Cc1ccccc1)N1C(=S)OC[C@H]1c1ccccc1 (stereo partly specified),0.87 (inactive),1.17,1.02
O=C1OCC[C@H]1Oc1ccc(Oc2cnc3ccc(Cl)cc3n2)cc1,1.01 (inactive),1.08,1.09
CC(CC(=O)N1CCOC1=O)N1C(=S)OC[C@@H]1c1ccccc1 (stereo partly specified),1.05 (inactive),0.85,0.89
CC(CC(=O)N1C(=O)OC[C@H]1c1ccccc1)N1C(=S)OC[C@@H]1c1ccccc1 (stereo partly specified),0.97 (inactive),1.02,0.99
O=S(=O)([O-])OC[C@H]1O[C@@](COS(=O)(=O)[O-])(O[C@H]2O[C@H](COS(=O)(=O)[O-])[C@@H](OS(=O)(=O)[O-])[C@H](OS(=O)(=O)[O-])[C@H]2OS(=O)(=O)[O-])[C@@H](OS(=O)(=O)[O-])[C@@H]1OS(=O)(=O)[O-].[Al+3].[Na+].[Na+].[O-2].[O-2].[OH-],0.81 (inactive),1.15,0.93
CNC1C(O[C@@H]2OC(CO)C(N)[C@H](O)C2O)OC2CC(N)[C@@H](OC3C(N)C[C@@H](N)C(O)[C@H]3O)OC2C1O (stereo partly specified),1.2 (inactive),0.92,1.1
CC(=O)O[C@H]1CC2CCC3C(CC[C@@]4(C)C3C[C@H]([N+]3(C)CCCCC3)[C@@H]4OC(C)=O)[C@@]2(C)C[C@@H]1[N+]1(C)CCCCC1 (stereo partly specified),0.99 (inactive),0.95,0.94
CN(C(=O)Cc1ccccc1)C1C(O[C@@H]2OC(COS(=O)(=O)O)C(NC(=O)Cc3ccccc3)[C@H](OS(=O)(=O)O)[C@H]2OS(=O)(=O)O)OC2C[C@@H](NC(=O)Cc3ccccc3)[C@@H](OC3C(NC(=O)Cc4ccccc4)C[C@@H](NC(=O)Cc4ccccc4)[C@H](OS(=O)(=O)O)[C@H]3OS(=O)(=O)O)OC2C1OS(=O)(=O)O (stereo partly specified),0.95 (inactive),1.04,0.99
O[C@@H]1[C@H](O)CO[C@H]1O,0.77 (inactive),1.11,0.86
CCC1OC(=O)[C@H](C)C(=O)[C@H](C)[C@@H](OC2O[C@H](C)C[C@H](N(C)C)[C@H]2O)[C@](C)(OC)C[C@@H](C)C(=O)[C@H](C)[C@H]2N(CCCCn3cnc(-c4cccnc4)c3)C(=O)O[C@@]12C (stereo partly specified),1.16 (inactive),1.06,1.23
Cc1ccc([C@H](C)CC(=O)N2C(=S)O[C@H]3Cc4ccccc4[C@H]32)cc1,0.95 (inactive),1.05,1
CC(C)C1=CC2=CCC3[C@](C)(CCC[C@]3(C)C(=O)O)C2CC1 (stereo partly specified),1.12 (inactive),0.92,1.03
O=C1NCC[C@H]1Oc1ccc(Oc2cnc3ccc(Cl)cc3n2)cc1,0.76 (inactive),1.18,0.9
Cc1ccc(S[C@H]2OC(CO)C(O)[C@H](O)[C@@H]2N)cc1 (stereo partly specified),0.98 (inactive),1,0.97
